Screening results from PubChem BioAssay.
Most compounds without a hit are left out; they make up all but 4.6% or so of the library.
HIF-2a block: blocks HIF-2a reporter activity. 786-0 RCC cells HIF-2a reporter, luciferase luminescence, overnight. inhibition, % at 18.8 µM. actives 0.72% (n = 360,000). AID 624352;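 active means inhibition of the luminescence signal of 40% or more relative to plate controls, in a single-dose primary screen at 18.75 µM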
KKLEB tox: reduces viability of KKLEB cystic fibrosis airway cells. KKLEB CF airway cells viability, ATPlite luminescence, overnight; hits give low values; cells stimulated with P. aeruginosa culture filtrate. activity change (cytotoxicity), % at 5 µM. actives 0.36% (n = 360,000). AID 602141;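 active means corrected activity change at or below -50% at 5 µM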
Mdm2 MdmX PPI: inhibitors of human Mdm2/MdmX interaction. O15151+Q00987. SaOS-2 split-luciferase Mdm2/MdmX complementation, luminescence. inhibition, % at 8 µM. actives 3% (n = 330,000). AID 485346;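 active means inhibition of at least 50% at 8 µM in the primary screen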
Target sequence (O15151 whole entry, looked up): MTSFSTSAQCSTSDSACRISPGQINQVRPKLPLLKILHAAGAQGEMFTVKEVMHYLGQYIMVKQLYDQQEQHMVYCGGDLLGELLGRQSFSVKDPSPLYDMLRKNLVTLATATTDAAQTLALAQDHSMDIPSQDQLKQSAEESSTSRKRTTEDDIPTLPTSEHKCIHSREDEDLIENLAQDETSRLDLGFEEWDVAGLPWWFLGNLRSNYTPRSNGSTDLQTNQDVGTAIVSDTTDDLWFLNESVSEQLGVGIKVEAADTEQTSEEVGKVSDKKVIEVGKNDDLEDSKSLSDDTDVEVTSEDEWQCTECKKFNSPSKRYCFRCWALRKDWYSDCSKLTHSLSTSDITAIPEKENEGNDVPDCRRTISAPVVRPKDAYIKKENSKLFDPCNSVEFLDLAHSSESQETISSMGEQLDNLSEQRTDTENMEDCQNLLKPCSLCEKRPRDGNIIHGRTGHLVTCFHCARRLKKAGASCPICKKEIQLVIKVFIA
Target sequence (Q00987 whole entry, looked up): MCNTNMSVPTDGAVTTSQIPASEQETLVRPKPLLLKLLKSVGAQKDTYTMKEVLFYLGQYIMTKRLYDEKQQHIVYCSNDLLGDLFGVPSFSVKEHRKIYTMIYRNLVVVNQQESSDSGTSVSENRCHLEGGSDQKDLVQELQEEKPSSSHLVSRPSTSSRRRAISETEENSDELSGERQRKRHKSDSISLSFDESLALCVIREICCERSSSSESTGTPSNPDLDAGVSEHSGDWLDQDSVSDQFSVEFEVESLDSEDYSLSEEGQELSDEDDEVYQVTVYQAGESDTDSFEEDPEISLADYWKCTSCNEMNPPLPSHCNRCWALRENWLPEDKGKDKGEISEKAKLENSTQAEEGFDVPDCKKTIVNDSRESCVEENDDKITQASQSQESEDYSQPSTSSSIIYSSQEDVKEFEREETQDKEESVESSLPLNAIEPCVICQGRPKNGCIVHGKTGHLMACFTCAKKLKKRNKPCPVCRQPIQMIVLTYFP
ABHD5-PLIN5 inh: ABHD5-PLIN5 protein interaction inhibition | Split G. princeps luciferase complementation, luminescence, 4 h | actives 0.78% (n = 360,000) | inhibition, % at 4 µM;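 active means inhibition above the mean inhibition across every tested compound plus 3 SD, cut at about 22% in these data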;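 further: 0% = DMSO only wells and the 100% control is not disclosed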
CF NFkB inh: inhibitors of cystic fibrosis induced NF-kB; inhibition, % at 5 µM; actives 0.86% (n = 360,000); KKLEB NF-kB-GFP reporter, PAF-induced, GFP fluorescence overnight; AID 588850;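 active means at least 50% inhibition at 5 µM, scaled per plate between neutral and stimulator controls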;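 further: PAF is a Pseudomonas aeruginosa culture filtrate used as stimulus; plate controls were PAF-stimulated DMSO wells for no effect and unstimulated DMSO wells for full effect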
Peg3 prom inh: reduces Peg3 promoter-driven luciferase expression in HeLa. HeLa PEG-Prom luciferase reporter, luminescence, overnight. inhibition, % at 20 µM. actives 1.7% (n = 360,000);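 active means inhibition of at least 50% at 20 µM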
Mdm2-MdmX conf: confirmation of human Mdm2/MdmX interaction inhibitors; inhibition, % at 8 µM; Mdm2-MdmX binding, luminescent assay; shares compounds with Mdm2 MdmX PPI; AID 489028; actives 55% (n = 10,000); in the data active means inhibition above about 40%
FLuc counter: counter-screen for Mdm2/MdmX inhibitors: full-length luciferase; SaOS-2 full-length luciferase counterscreen, luminescence; actives 77% (n = 6,200); shares compounds with Mdm2 MdmX PPI; AID 504607; inhibition, % at 8 µM;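 active means mean inhibition at 8 µM reaching about 37%, which flags the compound as non-specific, limit read from the data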;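 further: p53-null SaOS-2 cells with luciferase driven by a doxycycline-inducible promoter; compound on cells about two nights before reading with doxycycline added after day one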
Numbers without * were called inactive; x = not tested or not shown.

SMILES	HIF-2a block	KKLEB tox	Mdm2 MdmX PPI	ABHD5-PLIN5 inh	CF NFkB inh	Peg3 prom inh	Mdm2-MdmX conf	FLuc counter
CN(CC(=O)Nc1ccc(S(=O)(=O)N2CCCC2)cc1)CC(=O)Nc1cccc(F)c1	24	12	-41	2	-9	24	x	x
Cc1ccc(C)c(NC(=O)COC(=O)c2cc(=O)c3ccccc3o2)c1	-54	1	-1	-3	13	-46	x	x
CCn1cc([N+](=O)[O-])c(C(=O)Nc2nc(-c3ccc(C)cc3)c(C)s2)n1	-12	8	55*	3	-7	12	32	x
Cc1cccc(NC(=O)CN(CC2CCCO2)C(=O)c2cc3ccccc3o2)c1C (configuration not stated)	-52	7	23	6	13	-51	x	x
CN(Cc1nc2ccccc2c(=O)[nH]1)C(=O)COc1ccccc1Cc1ccccc1	-47	-4	-1	1	17	-3	x	x
Cc1ccc(C(C)C)cc1S(=O)(=O)NCc1ccccn1	9	-4	0	2	-6	18	x	x
Cc1c(C(=O)NCCC2=CCCCC2)oc2ccc(S(=O)(=O)N3CCOCC3)cc12	-6	-17	54*	-4	13	66*	34	x
CCN(CC)Cc1ccc(NC(=O)c2sc3cc(Cl)ccc3c2Cl)cc1	-118	-3	55*	11	2	105*	21	x
CS(=O)(=O)Nc1cccc(NC(=O)c2cccc3c(-c4cccnc4)coc23)c1	-18	-7	x	4	-14	44	x	x
COc1ccc(S(=O)(=O)Cc2ccc(C(=O)N3CCN(c4cccc(C)c4C)CC3)o2)cc1	6	2	63*	1	1	-11	61*	47*
CCN(CC)c1ccc(N=C2C=CC(=O)C=C2NC(C)=O)cc1	-166	0	x	-1	-8	-121	x	x
COc1ccc(CN2C[C@H]3CON(C)[C@H]3C[C@H]2c2ccc(-c3ccccc3)cc2)cc1	9	-4	x	0	11	22	x	x
CN(C)CCNc1ncnc2c1sc1nc(-c3ccccc3)c3c(c12)CCCC3	-6	-5	100*	10	8	111*	70*	41*
C=CCN=c1scc(-c2ccccc2)n1/N=C/c1ccccn1	-247	-25	79*	-13	-12	-329	64*	42*
C=CCn1c(O)c(N=NC(=S)Nc2cccc(OC)c2)c2ccccc21	11	-2	58*	-3	2	11	40*	48*
NS(=O)(=O)c1ccc(CCNC(=O)CSc2ccc(Cl)cc2Cl)cc1	17	0	-1	2	-8	22	x	x
O=C(COC(=O)/C=C/c1ccccc1)NCCc1ccc(F)cc1	-1	11	-15	3	25	13	x	x
O=C(NNC(=O)C1CCN(S(=O)(=O)c2ccccc2C(F)(F)F)CC1)c1ccccc1O	19	-17	53*	0	19	18	53*	51*
COc1ccc(CNc2cc(C)nc3ccc(OC)cc23)cc1	23	-2	52*	7	-1	45	28	x
C[C@H](O)CNC(=O)c1[nH]cnc1C(=O)N[C@@H](C)c1ccccc1	-8	-2	x	0	1	7	x	x
Cc1cccc(/N=C/c2c(O)n(Cc3ccc4c(c3)OCO4)c(=O)c3ccccc23)n1	3	21	53*	-4	8	-3	27	x
Cn1c(SCC(=O)c2ccc3c(c2)NC(=O)CO3)nc2ccccc21	10	15	14	1	-29	17	x	x
CCCCN(CC)CCNC(=S)Nc1ccc2nc(N3CCN(C)CC3)cc(C)c2c1	14	7	67*	9	0	29	45*	75*
Cc1cccc2sc(N(CCN(C)C)C(=O)/C=C/c3cccs3)nc12	8	-18	63*	19	23	-25	31	x
COc1nc(-c2ccccc2)ncc1S(=O)(=O)c1ccccc1	10	9	17	-11	14	7	x	x
SMILES	HIF-2a block	KKLEB tox	Mdm2 MdmX PPI	ABHD5-PLIN5 inh	CF NFkB inh	Peg3 prom inh	Mdm2-MdmX conf	FLuc counter
CCOC(=O)c1ccc(NC(=O)COc2ccc(CNCCO)cc2OCC)cc1	-2	-11	2	-8	11	-7	x	x
CCCN(CC(=O)Nc1ccccc1C)C(=O)c1nn(CC)c(=O)c2ccccc12	16	6	22	2	-15	0	x	x
C[C@@H]1CN([C@@H](C)CO)C(=O)Cc2cc(NC(=O)Nc3ccc(F)cc3)ccc2O[C@@H]1CN(C)Cc1ccc(Cl)c(Cl)c1	-39	-20	100*	-19	52*	85*	63*	56*
Cc1oc(-c2ccc(Cl)cc2)cc1C(=O)/C(C#N)=C/Nc1ccccc1	21	-5	62*	6	1	21	10	x
COc1cccc(N2CCN(C(=O)c3ccc(CS(=O)c4ccc(C)cc4)o3)CC2)c1 (configuration not stated)	16	-16	58*	-1	44	-14	52*	61*
COc1ccccc1OCC(=O)NNC(=O)Nc1ccccc1	18	1	0	-1	8	13	x	x
Fc1cc(F)c(F)c(SCn2cc(Br)cn2)c1F	3	-20	23	5	-10	-11	x	x
CC1=NN(c2ccccc2)C(=O)/C1=C\C=C\c1ccccc1	87*	7	66*	22*	-2	71*	45*	29
CCc1cc2c(=O)[nH]c(-c3ccccn3)nc2s1	-76	3	72*	-3	-27	96*	26	46*
COc1cc(N=c2ssnc2Cl)cc(OC)c1	19	-1	3	-2	0	5	x	x
O=C(ONC1=NCCCCC1)c1ccc(Cl)cc1	30	-15	70*	-8	9	101*	19	x
CN(Cc1cc(=O)[nH]c2ccccc12)C(=O)c1ccccc1	-22	-6	3	3	9	-20	x	x
CCCCCCc1cc2cc(-c3nnc(-c4ccccc4OC)o3)c(=O)oc2cc1O	-8	-38	18	7	-30	11	x	x
CC(C)(C)c1csc(NNC(=O)c2ccc(Br)cc2)n1	-176	-19	64*	-6	5	-123	22	x
